26 molecules from the supplement of paper PMC12808144 can be followed below.

Values without a mark were called inactive.

The subject of this assay is NHEM-hTERT. In words: cell viability relative to DMSO control (fraction of DMSO control); higher = less cytotoxic, active = 0.5 or less. Conditions: 1 µM; 120 h. In short, it runs like this:
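Cells in 40 µl per well went into 384-well plates pre-spotted acoustically with a TargetMol library of 315 approved anti-cancer drugs, each at 1 µM in duplicate, for 120 h. Seeding was 2500/well for NHEM-hTERT immortalized melanocytes and 1500/well for patient-derived Mel-DCC-11 and its resistant subline Mel-DCC-11-R, which was run alone and with 8 µM of its selecting drug. Luminescence was read with ATPlite 1step. Viability was normalised to vehicle-treated controls and averaged over duplicates.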
For `CN(C)c1nc(N(C)C)nc(N(C)C)n1` [Altretamine], the cell viability is 0.945.

Consider `C/C=C1/NC(=O)[C@H]2CSSCC/C=C/[C@H](CC(=O)N[C@H](C(C)C)C(=O)N2)OC(=O)[C@H](C(C)C)NC1=O` [Romidepsin], for which the cell viability is 0.0685 (active).

Turning to `CC[C@H](Nc1ncnc2[nH]cnc12)c1nc2cccc(F)c2c(=O)n1-c1ccccc1` [Idelalisib], the cell viability was 0.983.

For `CCN(CC)CCNC(=O)c1c(C)[nH]c(/C=C2\C(=O)Nc3ccc(F)cc32)c1C.C[C@@H](CC(=O)O)C(=O)O` [Sunitinib Malate], the cell viability is 1.03.

With `Nc1nc(Cl)nc2c1ncn2[C@@H]1O[C@H](CO)[C@@H](O)[C@@H]1F` [Clofarabine], the cell viability was 0.53.

For the molecule `Cc1coc2c1C(=O)C(=O)c1c-2ccc2c(C)cccc12` [Tanshinone I], the cell viability is 0.983.

With `CC(=O)O.CC(C)C[C@H](NC(=O)[C@@H](COC(C)(C)C)NC(=O)[C@H](Cc1ccc(O)cc1)NC(=O)[C@H](CO)NC(=O)[C@H](Cc1c[nH]c2ccccc12)NC(=O)[C@H](Cc1cnc[nH]1)NC(=O)[C@@H]1CCC(=O)N1)C(=O)N[C@@H](CCCN=C(N)N)C(=O)N1CCC[C@H]1C(=O)NNC(N)=O` [Goserelin acetate], the cell viability was 1.07.

Consider `CC(/C=C/C=C(\C)C(=O)O[C@@H]1O[C@H](CO[C@@H]2O[C@H](CO)[C@@H](O)[C@H](O)[C@H]2O)[C@@H](O)[C@H](O)[C@H]1O)=C\C=C\C=C(C)\C=C\C=C(/C)C(=O)O[C@@H]1O[C@H](CO[C@@H]2O[C@H](CO)[C@@H](O)[C@H](O)[C@H]2O)[C@@H](O)[C@H](O)[C@H]1O` [Crocin], for which the cell viability is 1.12.

For `CCN(c1cc(-c2ccc(CN3CCOCC3)cc2)cc(C(=O)NCc2c(C)cc(C)[nH]c2=O)c1C)C1CCOCC1`, the cell viability was 0.964.

Consider `CNCc1ccc(-c2[nH]c3cc(F)cc4c3c2CCNC4=O)cc1.O=P(O)(O)O` [Rucaparib Phosphate], for which the cell viability was 0.996.

Regarding `COc1cc(Nc2c(C#N)cnc3cc(OCCCN4CCN(C)CC4)c(OC)cc23)c(Cl)cc1Cl` [Bosutinib], the cell viability was 1.12.

On to `C[C@H](Nc1ncnc2nc[nH]c12)c1cc2cccc(Cl)c2c(=O)n1-c1ccccc1` [Duvelisib], for which the cell viability was 0.912.

As to `C[C@@H]1O[C@@H](O[C@H]2[C@H](Oc3cc(O)c4c(c3)O[C@H](c3ccc(O)cc3)CC4=O)O[C@H](CO)[C@@H](O)[C@@H]2O)[C@H](O)[C@H](O)[C@H]1O` [Naringin], the cell viability is 0.986.

Turning to `Nc1ccccc1NC(=O)c1ccc(CNC(=O)OCc2cccnc2)cc1` [Entinostat], the cell viability was 0.554.

Consider `Nc1nc(F)nc2c1ncn2[C@@H]1O[C@H](CO)[C@@H](O)[C@@H]1O` [Fludarabine], for which the cell viability is 0.934.

`Oc1c(I)cc(Cl)c2cccnc12` [Clioquinol]: the cell viability is 0.798.

With `CC1(C)CCC(CN2CCN(c3ccc(C(=O)NS(=O)(=O)c4ccc(NCC5CCOCC5)c([N+](=O)[O-])c4)c(Oc4cnc5[nH]ccc5c4)c3)CC2)=C(c2ccc(Cl)cc2)C1`, the cell viability was 0.502.

For `COc1cc2ncnc(Nc3ccc(F)c(Cl)c3)c2cc1OCCCN1CCOCC1` [Gefitinib], the cell viability was 0.905.

Regarding `CCC1(O)C(=O)OCc2c1cc1n(c2=O)Cc2cc3cc(O)ccc3nc2-1` (stereo unspecified) [Hydroxy Camptothecine], the cell viability is 0.899.

On to `CS(=O)(=O)OCCCCOS(C)(=O)=O` [Busulfan], for which the cell viability is 1.14.

Turning to `COC(=O)C1=C(C)NC(C)=C(C(=O)OC)C1c1ccccc1[N+](=O)[O-]` [Nifedipine], the cell viability was 1.03.

Take `Cc1[nH]c2ccccc2c1CCNCc1ccc(/C=C/C(=O)NO)cc1` [Panobinostat]: the cell viability is 0.339 (active).

With `S=c1nc[nH]c2nc[nH]c12` [Mercaptopurine], the cell viability was 1.07.

Turning to `Nc1ncn([C@@H]2O[C@H](CO)[C@@H](O)[C@H]2O)c(=O)n1` [Mylosar], the cell viability is 0.874.

For the molecule `C#Cc1cccc(Nc2ncnc3cc(OCCOC)c(OCCOC)cc23)c1` [Erlotinib], the cell viability was 1.02.

In the case of `O=C(O)C1CSCN1` (stereo unspecified) [Thioproline], the cell viability is 1.17.
